In PubChem BioAssay (NCATS):
Inconclusive results are not listed. Where a call stands in place of a potency, no number is given. Calls of active or inactive are those of the source. Unless noted, calls come from the whole dose curve; as a rule, active = well fitted curve in the direction sought with a large enough effect in the repeat runs; inconclusive = weak or mixed curves; inactive = no such curve, though single readings can be large; an effect the other way counts as inactive or inconclusive.

Columns and labels:
[1] = molecular target: Calcium and integrin-binding protein 1 (Homo sapiens) (UniProt Q99828); assay: Primary qHTS for Identification of Calcium Integrin Binding Protein 1 (CIB1) Competitor (AID 1508620; active = well fitted curve in the direction sought with a large enough effect; an effect the other way counts as inactive or inconclusive;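 note: GST tagged CIB1 binding a fluorescein labelled alphaIIb integrin peptide tracer; top concentration of the series differs between compounds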)
Chain of Calcium and integrin-binding protein 1 (Homo sapiens) (Q99828 whole entry, looked up): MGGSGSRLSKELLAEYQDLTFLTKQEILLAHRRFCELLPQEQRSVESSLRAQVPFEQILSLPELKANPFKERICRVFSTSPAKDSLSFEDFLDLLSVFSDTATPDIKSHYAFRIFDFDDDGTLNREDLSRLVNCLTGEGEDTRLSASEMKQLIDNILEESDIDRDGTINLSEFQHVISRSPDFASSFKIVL
Outline: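 Fluorescence polarization competition: CIB1-GST (1 uM final) preincubated with compound 15 min at room temperature, then FITC-labeled alphaIIb peptide (100 nM final) added for another 15 min. Polarization read at Ex 480/Em 540.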

[2] = molecular target: Cytochrome P450 2D6 (Homo sapiens) (UniProt P10635); assay: Cytochrome P450 family 2 subfamily D member 6 (CYP2D6) small molecule antagonists: luciferase biochemical (cell-free) qHTS assay (AID 1645840); note: nearly all actives have a fitted effect of over 55% in size; note: potency is the fitted concentration of half-maximal effect
Chain of Cytochrome P450 2D6 (Homo sapiens) (P10635 whole entry, looked up): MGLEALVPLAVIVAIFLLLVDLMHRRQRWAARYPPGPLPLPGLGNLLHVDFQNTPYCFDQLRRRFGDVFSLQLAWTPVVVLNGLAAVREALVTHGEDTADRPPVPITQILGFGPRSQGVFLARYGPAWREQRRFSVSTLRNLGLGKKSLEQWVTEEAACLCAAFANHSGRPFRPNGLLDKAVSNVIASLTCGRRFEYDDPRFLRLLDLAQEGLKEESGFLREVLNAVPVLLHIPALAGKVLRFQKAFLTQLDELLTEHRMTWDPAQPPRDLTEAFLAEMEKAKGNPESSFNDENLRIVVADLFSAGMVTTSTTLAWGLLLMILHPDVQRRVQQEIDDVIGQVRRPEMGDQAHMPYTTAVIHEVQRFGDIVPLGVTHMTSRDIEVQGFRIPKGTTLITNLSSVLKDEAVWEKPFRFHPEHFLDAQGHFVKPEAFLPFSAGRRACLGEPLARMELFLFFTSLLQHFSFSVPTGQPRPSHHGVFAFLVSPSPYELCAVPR
Outline: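 P450-Glo luminescent screen: recombinant CYP2D6 enzyme–proluciferin substrate mix preincubated with compound 10 min at room temperature, then NADPH regeneration added for 1 h at room temperature. Detection reagent added for 20 min; luciferin light read as relative luminescence units.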

[3] = Primary qHTS for small molecule stabilizers of the endoplasmic reticulum resident proteome: Secreted ER Calcium Modulated Protein (SERCaMP) assay (AID 1508630; active = well fitted curve in the direction sought with a large enough effect; an effect the other way counts as inactive or inconclusive)
Outline: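 GLuc-SERCaMP-expressing SH-SY5Y cells, pretreated 16 h with compound, are challenged with thapsigargin to empty ER calcium stores; after 4 h, coelenterazine is added directly to the medium and luminescence is imaged.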

| SMILES | Potency [1] | Potency [2] | outcome [3] |
| --- | --- | --- | --- |
| CN(C)S(=O)(=O)c1ccc(NC(=S)N2CCC(C(O)(c3ccccc3)c3ccccc3)CC2)cc1 | inactive | inactive | – |
| O=C(NCCCNc1nc(Nc2cccc(CN3CCOCC3)c2)ncc1C1CC1)C1CCC1 | inactive | 6.01 µM (active) | – |
| FC(F)(F)c1ccccc1-c1cc(C(F)(F)F)c2nc(C3=NOC4(CCCCC4)C3)[nH]c2c1 | inactive | inactive | – |
| O=C(c1ccc(Cl)cc1)N1CCN(c2ccnc3cc(Cl)ccc23)CC1 | inactive | 8.49 µM (active) | – |
| O=C(Nc1ccc(Cl)cc1)Nc1cccc(-c2cccc(N3CCCC3)n2)c1 | inactive | 6.74 µM (active) | – |
| O=C1c2ccc(Nc3ccc(F)cc3F)cc2CCc2ccc(OCC(O)CO)cc21 (stereo unspecified) | inactive | 26.8 µM (active) | – |
| Nc1nc2c(cnn2CCCc2ccc(O)cc2)c2nc(-c3ccco3)nn12 | inactive | inactive | – |
| Cc1cc2c(N3CCCC3)nc(N3CCCC3)nc2n1C | inactive | 3.01 µM (active) | – |
| CCCCC1CCN(CCCN2C(=O)CCc3ccccc32)CC1 | inactive | 0.756 µM (active) | – |
| C[C@H]1CO[C@@H]2Cn3cc(C(=O)NCc4ccc(F)cc4F)c(=O)c(O)c3C(=O)N12 | inactive | inactive | – |
| CC(C)n1nc(C#Cc2ccccc2)c2c(N)ncnc21 | inactive | 19 µM (active) | – |
| CC#C[C@@H](CC(=O)O)c1ccc(OCc2ccc(CN3CCC4(C=Cc5ccccc54)CC3)s2)cc1 | inactive | 15.1 µM (active) | – |
| CCCCc1ccc(NS(=O)(=O)c2ccc(F)cc2)cc1 | inactive | 9.52 µM (active) | – |
| O=C(NCCN1CCN(c2cccc3ccc(O)cc23)CC1)c1ccc(F)cc1 | inactive | 0.0425 µM (active) | – |
| Clc1ccc(Nc2nc3ccccc3c3nc(C4CCCCC4)[nH]c23)cc1Cl | inactive | inactive | – |
| Cc1cc(C)c(-n2cc(C)c3c(Cl)nc(C)nc32)c(C)c1 | inactive | inactive | – |
| Nc1nc2c(c(N3CC[C@@H](N)C3)n1)CCCc1ccccc1-2 | inactive | 3.38 µM (active) | – |
| CCCN(CCc1ccsc1)C1CCc2c(O)cccc2C1 (stereo unspecified) | inactive | 0.338 µM (active) | – |
| CCc1cnc(N2CCC(c3nc(COc4ccc(-n5cnnn5)cc4)cs3)CC2)nc1 | inactive | inactive | – |
| Cn1c(SCC(=O)N2CCC[C@H]2C(=O)Nc2ccccc2-c2ccccc2)nc2ccccc21 | inactive | 16.9 µM (active) | – |
| CN(C)C(=O)COC(=O)c1cc(-c2ccc(C3CCNCC3)cc2)c2ccc(-c3ccc(C(F)(F)F)cc3)cc2c1 | inactive | 10.7 µM (active) | – |
| CCCN1CCC=C(c2cc(-c3ccc(C)cc3)no2)C1 | inactive | 2.68 µM (active) | – |

| SMILES | Potency [1] | Potency [2] | outcome [3] |
| --- | --- | --- | --- |
| CCN(CCNC(=O)Nc1ccccc1Br)c1cccc(C)c1 | inactive | 1.9 µM (active) | – |
| Cc1ccc(C2(C(=O)N3CCC(n4nc(-c5ccccc5)oc4=O)CC3)CC2)cc1 | inactive | 13.5 µM (active) | – |
| Cc1cc(C)cc(-c2cnc3cc(Cl)c(-c4cccc(O)c4)cc3c2OCCCN)c1 | inactive | 7.56 µM (active) | – |
| COc1ccc(-c2cc3onc(-c4ccncc4)c3c(=O)n2C)cc1 | inactive | 9.52 µM (active) | – |
| COC1CCN(C(=O)c2cc(Cc3n[nH]c(=O)c4ccccc34)ccc2F)CC1 | inactive | inactive | – |
| COc1cc(OC)c2c(=O)[nH]c(-c3cc(C)c(OCCO)c(C)c3)nc2c1 | inactive | inactive | – |
| COc1cc(NC(=O)c2cc(C3CC3)on2)c(OC)cc1Cl | inactive | 2.39 µM (active) | – |
| O=P(O)(O)OC(CO)CO | – | inactive | – |
| CN(C)CCCn1cc(C2=C(c3c[nH]c4ccccc34)C(=O)NC2=O)c2ccccc21 | – | – | inactive |
| C=CS(=O)(=O)O | – | inactive | – |
| COC[C@H](c1ccc(C(F)(F)F)cc1)N1CCN(C2(C)CCN(C(=O)c3c(C)ncnc3C)CC2)C[C@H]1C | – | 16.9 µM (active) | – |
| CCCCC(=O)O | – | inactive | – |
| COC(C)=O | – | inactive | – |
| NC(=O)C[C@@H](N)C(=O)O | – | – | inactive |
| CCCCCCCCCCCCCCCC(=O)OC/C=C(C)/C=C/C=C(C)/C=C/C1=C(C)CCCC1(C)C | – | inactive | – |
| CN(C)CCOc1cc(NS(=O)(=O)c2c(Cl)cc(C(F)(F)F)cc2Cl)ccc1Cl | – | 16.9 µM (active) | – |
| O=C(OCCO)c1ccccc1O | – | inactive | – |
| O=S(O)CO | – | inactive | – |
| CCOC(=O)[C@H](CCc1ccccc1)N[C@H]1CCCN2CCC[C@@H](C(=O)O)N2C1=O | – | inactive | – |
| Cc1c(O)cc2c(c1C)O[C@](C)(CCC[C@H](C)CCC[C@H](C)CCCC(C)C)CC2 | – | inactive | – |
| CCC(=O)O | – | inactive | – |
| CCC(=O)Oc1ccc2c(c1)CC[C@@H]1[C@@H]2CC[C@]2(C)[C@@H](OC(=O)CC)CC[C@@H]12 | – | inactive | – |

| SMILES | Potency [1] | Potency [2] | outcome [3] |
| --- | --- | --- | --- |
| C=CC(=O)N1CCCC(n2nc(-c3ccc(Oc4ccccc4)cc3)c3c(N)ncnc32)C1 (stereo unspecified) | – | 19 µM (active) | – |
| Cn1ncc(Cl)c1-c1cc(C(=O)N[C@H](CN)Cc2cccc(F)c2)sc1Cl | – | 2.68 µM (active) | – |
| Fc1ccc(N2CCCCC2)c(NC(=S)c2ccncc2)c1 | inactive | 1.69 µM (active) | – |
| C=Cc1ccccc1 | – | inactive | – |
| CN[C@@H]1CCc2[nH]c3ccc(C(N)=O)cc3c2C1 | – | inactive | – |
| CN1CC(O)c2cc(N=NC(N)=O)c(O)cc21 (stereo unspecified) | – | inactive | – |
| CCCC(CCC)C(N)=O | – | inactive | – |
| CCCCCCCCCC(=O)O | – | inactive | – |
| CC1(S(=O)(=O)O)CC(=O)c2ccccc2C1=O (stereo unspecified) | – | 8.49 µM (active) | – |
| O=C(NCCN1CCOCC1)c1cc2c(Oc3ccc(NC(=O)C4(C(=O)Nc5ccc(F)cc5)CC4)cc3)ccnc2[nH]1 | inactive | 19 µM (active) | – |
| O=C(N[C@H](Cc1cscn1)C(=O)N[C@@H](CC1CCCCC1)[C@@H](O)[C@@H](O)C1CC1)c1nc2ccccc2[nH]1 | inactive | 19 µM (active) | – |
| CCc1cc2c(cc1CC)CC(NCC(O)c1ccc(O)c3[nH]c(=O)ccc13)C2 (stereo unspecified) | inactive | 9.52 µM (active) | – |
| CC(C)(C)Sc1c(CC(C)(C)C(=O)O)n(Cc2ccc(Cl)cc2)c2ccc(OCc3ccc4ccccc4n3)cc12 | inactive | inactive | – |
| N#C/C(=C1\Nc2ccccc2S1)c1ccnc(NCCc2cccnc2)n1 | – | 8.49 µM (active) | – |
| Cc1cc2occ(CN(C)CCN(C)Cc3cn(-c4cccc(C(F)(F)F)c4)c4ccccc34)c(=O)c2cc1C | – | 4.77 µM (active) | – |
| O=S(=O)(O)Oc1ccc(C(c2ccc(OS(=O)(=O)O)cc2)c2ccccn2)cc1 | – | inactive | – |
| O=[N+]([O-])c1ccc(Oc2ccc(N=C=S)cc2)cc1 | – | inactive | – |
| O=C1C(c2[nH]c3ccc(S(=O)(=O)O)cc3c2O)=Nc2ccc(S(=O)(=O)O)cc21 | – | inactive | – |
| Nc1c(CC(=O)O)cccc1C(=O)c1ccccc1 | – | inactive | – |
| CC1(C)S[C@@H]2[C@H](NC(=O)C(C(=O)Oc3ccc4c(c3)CCC4)c3ccccc3)C(=O)N2[C@H]1C(=O)O (stereo partly specified) | – | inactive | – |
| COc1ccnc(CS(=O)c2nc3cc(OC(F)F)ccc3[nH]2)c1OC (stereo unspecified) | – | inactive | – |
| COc1ccccc1OCCNCC(O)CCOc1cccc2[nH]c3ccccc3c12 (stereo unspecified) | inactive | 0.301 µM (active) | – |
